From PubChem
Shown are actives, neighbours in structure and some others; about 2.1% of the full set was active somewhere.
PfHsp90 set2 – inhibits growth of yeast expressing Plasmodium falciparum Hsp90. 310,000 tested, 0.32% active. S. cerevisiae expressing PfHsp90, BacTiter-Glo ATP, 48 h; yeast lacking PDR1 and PDR3 efflux regulators. inhibition, % at 9.4 µM;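 active = every replicate shows inhibition above about 80%, whatever the replicate mean, limit read from the data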;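 also: 0% = DMSO neutral controls and 100% = 20 µM radicicol positive controls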
ARNT TACC3 PPI – disrupts binding between human ARNT and TACC3; Q9Y6A5; AlphaScreen His-ARNT PAS-B/GST-TACC3 binding, luminescence; TACC3 fragment carries E629A point mutation; inhibition, % at 9.99 µM; 390,000 tested, 0.66% active; AID 623870;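 active = mean inhibition of replicates at least 50% and at least half of replicates each reaching 50%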;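 also: 0% = complete ARNT plus TACC3 wells and 100% = ARNT alone without TACC3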
NSD2 inh – blocks human histone methyltransferase NSD2; 310,000 tested, 0.54% active; inhibition, % at 12.5 µM; O96028; NSD2 peptide methylation, AlphaScreen, 120 min; in the data active = inhibition above about 50%
SIRT5 block – inhibitors of human sirtuin-5 desuccinylase. Q9NXA8. Purified SirT5, succinyl-peptide AMC, trypsin-coupled fluorescence. inhibition, % at 15 µM. 330,000 tested, 1.1% active. AID 652115; in the data active = inhibition above about 15%
Target sequence (Q9NXA8 whole entry, looked up): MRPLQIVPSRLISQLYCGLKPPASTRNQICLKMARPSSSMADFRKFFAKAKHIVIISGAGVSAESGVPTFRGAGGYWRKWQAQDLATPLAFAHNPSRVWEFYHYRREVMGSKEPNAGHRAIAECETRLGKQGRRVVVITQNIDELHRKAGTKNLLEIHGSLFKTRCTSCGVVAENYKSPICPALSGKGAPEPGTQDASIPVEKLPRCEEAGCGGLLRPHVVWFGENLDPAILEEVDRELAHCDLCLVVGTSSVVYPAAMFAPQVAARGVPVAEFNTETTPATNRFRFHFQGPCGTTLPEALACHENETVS
CASP6 VEID inh – caspase-6 (human) enzyme inhibition | inhibition, % at 12.5 µM | 350,000 tested, 0.53% active | purified caspase-6, Z-VEID-R110 cleavage fluorescence | P55212;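 active = mean inhibition across replicates at least about 35%, with every replicate also reaching that limit, limit read from the data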;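 also: 0% = median of neutral control wells and 100% = no fluorescence left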
Target sequence (P55212 24-179 limits assumed): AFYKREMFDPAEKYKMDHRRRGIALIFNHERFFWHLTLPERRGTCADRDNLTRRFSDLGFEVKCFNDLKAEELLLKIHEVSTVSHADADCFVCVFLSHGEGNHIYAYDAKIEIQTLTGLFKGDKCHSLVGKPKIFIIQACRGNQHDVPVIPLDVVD
Target sequence (P55212 194-293 limits assumed): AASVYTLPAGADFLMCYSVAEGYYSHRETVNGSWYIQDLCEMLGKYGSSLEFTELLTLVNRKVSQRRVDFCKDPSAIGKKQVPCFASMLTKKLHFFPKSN
AlphaScreen art – interferes with AlphaScreen signal, flagging NSD2 false positives | shares compounds with NSD2 inh | AlphaScreen artifact counterscreen, preloaded methylated H4 peptide | AC35, µM (series often up to 10 µM), for inactives: top-dose activity change, negative = signal loss | 1,500 tested, 9.4% active; call rule not given here
The depositor's hits bear a star; · = no result shown.

SMILES	PfHsp90 set2	ARNT TACC3 PPI	NSD2 inh	SIRT5 block	CASP6 VEID inh	AlphaScreen art
CC(C)CNC(=O)c1cnn2c(C(F)(F)F)cc(C(F)(F)F)nc12	·	·	54*	2	0	-7%
CCCN1C[C@H](C)[C@@H](OC)CN(C)C(=O)c2cc(NC(=O)c3cnccn3)ccc2OC[C@@H]1C	·	-4	·	1	-1	·
O=C(COC(=O)c1ccc(O)cc1O)NC12CC3CC(CC(C3)C1)C2	12	18	8	-1	6	·
O=C(/C=C/c1ccco1)Nc1ccccc1C(=O)O	0	1	73*	6	·	-2%
O=C1c2cccc(Cl)c2C(=O)c2c1cccc2N1CCCC1	19	6	74*	·	·	1.1µM*
COc1cccc(S(=O)(=O)N[C@@H]2CC[C@H](CC(=O)NC3CCC3)O[C@@H]2CO)c1	·	6	·	-1	-8	·
COCC(C)OC(=O)/C(C#N)=C\c1coc2ccc(C)cc2c1=O (stereo unspecified)	15	·	50*	3	-1	-4%
C[C@@H]1CN([C@H](C)CO)C(=O)c2cccc(NC(=O)C3CCOCC3)c2O[C@@H]1CN(C)C(=O)NC1CCCCC1	·	2	·	-6	-1	·
Cc1nnc(N/N=C/c2ccccc2O)n1N	-10	·	101*	-3	50*	-5%
CCOc1ncccc1C(=O)Nc1ccccc1N1CCOCC1	-4	-1	-8	-2	2	·
C[C@H](NC(=O)C[C@@H]1CC[C@@H](NC(=O)C2CCOCC2)[C@@H](CO)O1)c1ccccc1	·	-3	·	0	-3	·
Cc1cc(C)nc(NS(=O)(=O)c2ccc(NC(=O)Nc3ccccc3)cc2)n1	8	3	36	-3	2	·
CCc1nnc(NC(=O)c2ccc(COc3ccccc3)o2)s1	·	-19	96*	·	·	1%
COc1ccc(S(=O)(=O)NCc2ccc3c(c2)OCO3)cc1OC	2	-9	55*	2	0	2%
COc1ccc(S(=O)(=O)N(C)C[C@H]2Oc3c(NC(=O)Nc4ccc(C(F)(F)F)cc4)cccc3C(=O)N([C@@H](C)CO)C[C@H]2C)cc1	·	·	·	7	-3	·
O=C(Cc1cccnc1)N1CC(=O)N2[C@H](CO)[C@@H](c3ccc(C#CC4CCCC4)cc3)[C@H]2C1	·	·	·	4	-1	·
COc1ccc(C(=O)Cc2nnc(C)s2)cc1	-1	5	69*	·	·	2%
O=C(COC(=O)c1ccc([N+](=O)[O-])s1)Nc1ncc(C(F)(F)F)cc1Cl	1	1	75*	·	·	0%
Cc1cc(C)nc(NS(=O)(=O)c2ccc(NC(=O)c3ccccc3Br)cc2)n1	·	·	65*	-5	23	1%
COc1cccc(CN2CCC(Oc3ccc(C(=O)N4CCCCC4)cc3)CC2)c1O	3	5	58*	1	4	-4%
C[C@H]1CCCCO[C@@H](CN(C)Cc2ccncc2)[C@@H](C)CN([C@@H](C)CO)C(=O)c2cc(NC(=O)Nc3ccc4c(c3)OCO4)ccc2O1	·	14	·	-1	-1	·
Cc1[nH]c(=O)[nH]c1C(=O)CCCCC(=O)O	·	0	130*	-1	-4	-5%
CCc1cccc2c(C#N)cn(CC(=O)NCc3ccco3)c12	-14	-2	1	·	·	·
O=C(COC(=O)/C=C/c1ccc(Cl)cc1)NC1CCCCCC1	14	·	9	-3	-2	·
NC(=S)NN=C1CCCCC12CCCC2	11	11	3	-3	-3	·
SMILES	PfHsp90 set2	ARNT TACC3 PPI	NSD2 inh	SIRT5 block	CASP6 VEID inh	AlphaScreen art
CC(C)C#Cc1cnc2c(c1)C(=O)N([C@H](C)CO)C[C@H](C)[C@H](CN(C)C(=O)c1cnccn1)O2	·	-10	·	-6	0	·
Cc1n[nH]c(=O)nc1NCc1ccco1	5	-2	0	·	·	·
COc1ccc2c3c(n(C)c2c1)[C@H](CO)N(CC1CCOCC1)CC31CCN(Cc2nccs2)CC1	·	·	·	-2	2	·
O=C(C[C@H]1C[C@@H]2c3cc(NC(=O)Nc4ccccc4)ccc3O[C@@H]2[C@H](CO)O1)NCc1ccccn1	·	-3	·	-2	3	·
C[C@H]1CN([C@@H](C)CO)C(=O)c2cccc(NC(=O)C3CC3)c2O[C@@H]1CN(C)Cc1ccc(Cl)c(Cl)c1	·	-7	·	3	2	·
O=C1Cc2ccccc2C(=O)N1c1ccccc1	4	·	86*	-1	26	-7%
CCCCn1c(NS(=O)(=O)c2ccc(C)cc2)c(S(=O)(=O)c2ccccc2)c2nc3ccccc3nc21	-3	20	127*	·	-3	-1%
CN(C)c1ccc(C=c2c3ccccc3n3c2c2c([n+]3C)CCCC2)cc1	-42	33	71*	-2	·	4.5µM*
CC1=NN(c2ccc(S(=O)(=O)O)cc2Cl)C(=O)C1	-6	34	71*	1	47*	0%
CC(C)NC(=O)N(C)C[C@H]1OCCCC[C@@H](C)Oc2ccc(NC(=O)c3ccncc3)cc2C(=O)N([C@@H](C)CO)C[C@@H]1C	·	-14	·	-3	1	·
CCOc1ccc(NC(=S)N=Nc2c(O)[nH]c3ccccc23)cc1	-14	0	-5	-9	10	·
Cc1ccccc1S(=O)(=O)NCC[C@@H]1CC[C@@H](NC(=O)C2CCCCC2)[C@@H](CO)O1	·	-7	·	-6	2	·
COCC(=O)N(C)C[C@@H]1Oc2cc(-c3cccnc3)ccc2S(=O)(=O)N([C@@H](C)CO)C[C@@H]1C	·	-7	·	-1	0	·
COc1ccc(S(=O)(=O)Nc2ccc3c(c2)C(=O)N([C@@H](C)CO)C[C@H](C)[C@H](CN(C)Cc2ccc(Cl)c(Cl)c2)O3)cc1	·	4	·	-3	1	·
O=C(O)c1[nH]c2ccccc2c1C(c1cc(Cl)cc([N+](=O)[O-])c1O)c1c(C(=O)O)[nH]c2ccccc12	-26	2	55*	12	8	-20%
CC=Cc1ccc2n(c1=O)C[C@H]1[C@H](CO)[C@@H](C(=O)NCCC)[C@@H]2N1Cc1nccs1 (mixture of isomers)	·	25	·	-16	3	·
O=C(NCCN1CCCCC1)/C(=C/c1ccco1)NC(=O)c1ccccc1	11	37	79*	2	-8	-2%
C[C@@H]1CN([C@H](C)CO)C(=O)c2cc(Br)cnc2O[C@H]1CN(C)C(=O)c1ccccc1F	·	-6	·	0	-1	·
CN(C)C(=O)c1cccc(-c2ccc([C@@H]3[C@@H](CO)N(C(=O)C4CCCCC4)[C@H]3C#N)cc2)c1	·	1	·	0	0	·
CSCCC(NC(=O)c1ccccc1Cl)C(=O)NCC(c1ccc(F)cc1)N1CCOCC1 (stereo unspecified)	-2	·	141*	-3	-1	-3%
O=C(NCc1ccco1)c1scc2c1OCCO2	0	·	90*	·	·	-2%
CN1CC2(Cc3c1ccc1ccccc31)C(=O)OC(C)(C)OC2=O	·	2	87*	·	·	1%
CC1NC(=O)NC1CCCCCC(=O)Nc1ccc(F)cc1 (stereo unspecified)	·	10	103*	-4	-3	1.9µM*
CCN(CC)CCCNC(=O)c1cc2c(Cl)nc3ccccc3c2s1	6	14	80*	·	·	-4%
C[C@H](CO)N1C[C@H](C)[C@@H](CN(C)C(=O)Nc2cccc3ccccc23)Oc2ccc(NC(=O)Nc3ccc4c(c3)OCO4)cc2CC1=O	·	·	·	7	0	·
Cc1ccc(S(=O)(=O)Oc2ccc(C(c3c(C)[nH][nH]c3=O)c3c(C)[nH][nH]c3=O)cc2)cc1	·	7	13	-9	12	·
